Data on 89 molecules can be found in PubChem BioAssay AID720596 (The Scripps Research Institute Molecular Screening Center, 2013).

Each structure is given as a SMILES string. Hit rate of the full screen: of about 370,000 compounds, about 1,600 (0.43%) were called active. Cut-off read from the data, not from the text of the source: active = inhibition above about 24%; inactive = the rest. This excerpt belongs to a sample that is enriched for actives.

The test deals with Major prion protein (Homo sapiens) (UniProt P04156). Briefly: reduces human prion protein on the cell surface, primary screen, cell-based, TR-FRET (AID 720596). Note: 0% = median of the test wells and 100% = reference compound wells. The settings on record: cell surface PrPC, TR-FRET read-out; at 13.8 µM; hits give high values.
As for `O=C(COC(=O)CNC(=O)C1CCCCC1)Nc1cccc(F)c1`, the inhibition was -5.42% (inactive).
For `O=C(NC(Nc1nc2ccc([N+](=O)[O-])cc2s1)(C(F)(F)F)C(F)(F)F)c1ccccc1`, the inhibition is 43.8% (active).
As for `CNC(=O)C1CN(C(=O)c2cccc(S(=O)(=O)N3CCc4ccccc43)c2)c2ccccc2O1` (centres undefined), the figure is 4.01% (inactive).
The same measure for `Nc1cc2c(cc1Br)-c1ccc(F)cc1C2=O`: -0.15% (inactive); for `Cc1c(C)n2c(SCC(=O)N3CCCC3)nnc2[nH]c1=O`: -1.9% (inactive); for `O=C(Nc1ccccc1)N1CCN(Cc2nc3ccccc3c(=O)[nH]2)CC1`: -8.21% (inactive).
The same measure for `Cc1ccc(Oc2cnn(-c3ccccc3)c(=O)c2Br)cc1`: 32.8% (active); for `CC(C)C(=O)N1CCC2(CC1)Oc1ccc(F)cc1C(=O)C21CC(c2ccccc2)=NO1` (centres undefined): -0.07% (inactive); for `Cc1ccc(Cl)cc1NC(=O)C1CCN(S(C)(=O)=O)CC1`: 4.88% (inactive).
With `COC(=O)Cc1nc2c(N)nc(N)nc2[nH]c1=O`, the inhibition was 4.68% (inactive).
As for `COc1ccc(Cl)cc1NC(=O)COc1ccc2c(c1)OCO2`, the figure is 0.61% (inactive).
As for `CCCn1c(=S)[nH]c2ccc(C(F)(F)F)cc21`, the figure is 12.2% (inactive); as for `O=C(/C=C/c1cccc([N+](=O)[O-])c1)OCC(=O)N1CCOCC1`, -2.76% (inactive); as for `CCN(CC)N=Nc1cccc(NC(C)=O)c1`, -7.3% (inactive).
The same measure for `C=CCNC(=O)CSc1nc2scc(-c3ccco3)c2c(=O)n1CC=C`: 25.2% (active).
On to `Cc1cc(C(=O)NN=C/C=C/c2ccco2)n[nH]1`, for which the inhibition is -15.4% (inactive).
As for `NC(=O)COc1ccc(NC(=O)c2ccccc2-c2ccccc2)cc1`, the inhibition is 2.41% (inactive).
For the molecule `O=C(/C(=N\O)n1cncn1)c1ccc(Br)cc1Br`, the inhibition is -3.03% (inactive).
On to `O=C(CNC(=O)c1ccccc1)OC(C(=O)Nc1cc([N+](=O)[O-])ccc1F)c1ccccc1` (centres undefined), for which the inhibition was 9.58% (inactive).
As for `O=C(Cc1ccccc1)Nc1cccc(NC(=O)c2ccccc2)c1`, the figure is 30.2% (active); as for `CC(=O)Nc1ccc(S(=O)(=O)NNC(=O)CCc2ccccc2)cc1`, -0.14% (inactive); as for `O=C(COC(=O)c1cccc(Cl)c1Cl)NC1CCCCCC1`, 4.24% (inactive).
Take `O=C(N/C(=C\c1ccc(F)cc1)C(=O)N1CCCCCC1)c1ccccc1`: the inhibition is -7.9% (inactive).
As for `FC(F)(F)c1cccc(NC(=S)OC2CCC23CCC(c2ccccc2)CC3)c1` (centres undefined), the figure is 24.4% (active); as for `CC1=CCC2C(=O)N(c3cccc(C(=O)NC(C)c4ccccc4)c3)C(=O)C2C1` (centres undefined), -1.98% (inactive).
As for `N#CC1=C(N)Oc2[nH]c(=S)[nH]c(=O)c2C12C(=O)Nc1ccccc12` (centres undefined), the inhibition was -0.84% (inactive).
As for `CN(C)S(=O)(=O)c1ccc(NC(=O)COC(=O)c2n[nH]c3ccccc23)cc1`, the figure is 0.47% (inactive); as for `CC(C)N(Cc1nc(-c2ccc3c(c2)OCO3)no1)CC1CCC(=O)N1` (centres undefined), 7.11% (inactive).
As to `CN(Cc1c(F)cccc1Cl)S(=O)(=O)c1cccs1`, the inhibition is -6.92% (inactive).
As for `COc1ccc(S(=O)(=O)N2CCOCC2)cc1NC(=O)CSc1cc(C)ccc1C`, the inhibition was -4.51% (inactive).
The same measure for `Oc1c(Cl)cc(Cl)c(Cl)c1Cc1c(O)c(Cl)cc(Cl)c1Cl`: 28.9% (active); for `Cc1ccc(Cn2cc(C(=O)NN)c(=O)c3ccc(F)cc32)cc1`: -1.23% (inactive).
As for `O=C(Nc1c(Cl)c(C2CC2)nn1-c1ccccc1)C(Cl)(Cl)Cl`, the figure is 1.29% (inactive); as for `CCC(C)[C@@H](C(=O)OC)N(CCc1cn(Cc2ccccc2)nn1)S(=O)(=O)c1ccccc1Br` (some centres undefined), 2.07% (inactive); as for `C=CCN1C(=O)C2(C(C(=O)OCC)=C(N)Oc3c2c(=O)oc2ccccc32)c2ccccc21` (centres undefined), 8.11% (inactive).
With `CCN(CC(=O)NCc1ccc(Cl)cc1)C(=O)CSc1ccccc1`, the inhibition is 9.76% (inactive).
The same measure for `COc1cccc(Cn2cc(COC(=O)Nc3ccc(F)cc3)nn2)c1`: 6.34% (inactive); for `CCOc1ccc(Oc2c(Cl)cnn(-c3ccc(C)cc3)c2=O)cc1`: -10.9% (inactive); for `Cc1cccc(CS(=O)(=O)c2ncc(Cl)c(C(=O)Nc3ccc(F)cc3)n2)c1`: 54.3% (active).
The same measure for `O=C(Nc1cccn(Cc2c(Cl)cccc2Cl)c1=O)c1ccc(Cl)cc1`: 2.47% (inactive); for `COc1ccc(-c2c(C)cc3oc(=O)cc(-c4ccccc4)c3c2C)cc1C=O`: 4.67% (inactive).
In the case of `O=c1[nH]cccc1-c1nc2ccccc2n1Cc1ccc(Cl)cc1`, the inhibition was 48.8% (active).
The same measure for `COc1ncnc2c1ncn2CCCNCCN1CCOCC1`: -1.3% (inactive); for `O=C(COC(=O)c1ccccc1SCC(=O)NC1CCCCC1)NC1CCCCC1`: 52.2% (active).
The same measure for `CN1/C(=C\C=C2\N=C(c3ccc(F)cc3)OC2=O)C(C)(C)c2ccccc21`: 9.17% (inactive); for `O=C(N/N=C/c1c(O)n(C2CC2)c(=S)[nH]c1=O)c1ccccc1`: -3.29% (inactive); for `CC1(C)CC(=O)C2=C(C1)NCN(CCCN1CCOCC1)C2`: -0.29% (inactive).
As for `Cc1ccc(NS(=O)(=O)c2cccs2)cc1S(=O)(=O)N1CCCCCC1`, the figure is 2.21% (inactive); as for `Cc1ccc(N2C(=O)N3[C@@H]4c5ccccc5OC[C@@H]4[C@@H](c4ccccc4)[C@@]3(C)C2=O)cc1`, -0.71% (inactive).
In the case of `CC(=O)N1CCCc2cc(S(=O)(=O)N3CCCC(C(=O)N4CCN(c5cccc(Cl)c5)CC4)C3)ccc21` (centres undefined), the inhibition is 40.4% (active).
As for `CC(=O)c1ccc(S(=O)(=O)N(C)CCCC(=O)N(C)Cc2ccccc2F)cc1`, the figure is 3.84% (inactive).
As for `CCCCN(CC)C(=O)C1CCCN(S(=O)(=O)c2cccc3nsnc23)C1` (centres undefined), the figure is -27.1% (inactive); as for `CC1(C)CC(N2CCN(C(c3ccccc3)c3ccccc3)CC2)=CC(=[N+]2CCCCC2)C1`, 24.4% (active); as for `CCc1ccc(Oc2coc3cc(OC(=O)c4cc5ccccc5oc4=O)ccc3c2=O)cc1`, -6.51% (inactive).
As for `NC(=O)C1CCN(C(=O)c2ccc3c(=O)n(Cc4cccc(Br)c4)c(=S)[nH]c3c2)CC1`, the figure is 9.5% (inactive); as for `COc1ccc(Cn2cc(COC(=O)N(C)Cc3ccccc3)nn2)cc1`, 6.15% (inactive).
Regarding `Cc1ccc(CNC(=O)Nc2nnc([C@H]3C[C@H](O)[C@@H](CO)O3)s2)cc1`, the inhibition is 25.8% (active).
As for `CCC(C)NC(=O)N[C@@H](CCSC)C(=O)O` (some centres undefined), the figure is -4.34% (inactive); as for `CC(C)n1c(=S)[nH]c2cc(C(F)(F)F)ccc21`, -2.04% (inactive); as for `O=C(Nc1nc2ccc(Cl)cc2s1)c1cc(-c2ccc(Cl)cc2)nc2ccccc12`, 6.81% (inactive).
As for `CCOc1ccccc1OCCCNCc1ccccc1`, the figure is -4% (inactive); as for `CC(=O)c1c(C)[nH]c(=S)c(C#N)c1-c1ccc(F)cc1`, 2.25% (inactive).
Turning to `C[C@H]1CN([C@@H](C)CO)C(=O)c2cc(C3=CCCCC3)cnc2O[C@@H]1CN(C)C(=O)Cc1ccccc1`, the inhibition was -9.73% (inactive).
Take `CCCCNc1c(-c2cccc(Sc3ccc(OC)cc3)c2)nc2ccccn12`: the inhibition was 24.6% (active).
As for `N#Cc1ccc(-c2nc3c(Cl)cc(C(F)(F)F)cn3c2Cc2ccccc2C(F)(F)F)cc1`, the figure is 6.77% (inactive).
As for `O=C(Nc1ccc(S(=O)(=O)N2CCOCC2)cc1)c1ccc2ncsc2c1`, the figure is 0.06% (inactive); as for `COc1ccc(NC(=O)CN(C)C(=O)c2cc(C3CC3)nn2-c2ccccc2)cc1`, 10.2% (inactive).
As for `CC1=C(C(=O)Nc2cccc(C(=O)NCC(C)c3ccccc3)c2)SCCO1` (centres undefined), the figure is 12.5% (inactive).
Turning to `Cc1ccc(Sc2ccc(NC(=O)c3ccc(F)cc3)cc2C#N)cc1`, the inhibition was -3.85% (inactive).
As for `COc1ccc(OC)c(NC(=O)c2cc(-c3cc(F)ccc3OCC3CCCO3)n[nH]2)c1` (centres undefined), the figure is 84.9% (active).
The same measure for `O=C(Nc1ccc([N+](=O)[O-])cc1)C1CC12CCC2` (centres undefined): 3.59% (inactive).
As for `O=C(O)c1ccc(F)c(S(=O)(=O)Nc2ccccc2)c1`, the figure is -4.14% (inactive); as for `CCN(CC)c1ccc(S(=O)(=O)N2CCOCC2)cc1NC(=O)CSc1cccc[n+]1[O-]`, -5.4% (inactive); as for `CSc1ncccc1C(=O)NCc1ccccc1Cl`, -4.63% (inactive).
Take `CCOC(=O)C1(Cc2ccc(Cl)cc2)CCN(C(C)CCn2cccn2)CC1` (centres undefined): the inhibition was -7.01% (inactive).
The same measure for `CC1CC1C(=O)OCC(=O)Nc1cccc(F)c1` (centres undefined): -3.56% (inactive).
As for `O=C(Cn1c(-c2cscn2)nc2ccccc21)Nc1ccc(Cl)cc1`, the figure is 16.8% (inactive); as for `CC1(C)Cc2ccccc2-c2[nH]c(=S)[nH]c(=O)c21`, 78.3% (active); as for `O=C(CCCOc1ccccc1)Nc1cccc(C(=O)O)c1`, 2.69% (inactive).
As for `O=C(CN1CCCSc2ccccc21)N1CCN(S(=O)(=O)c2cccc(F)c2)CC1`, the figure is -1.47% (inactive); as for `CCOC(=O)c1c(C)oc2cc(Br)c(OCC(N)=O)cc12`, -4.57% (inactive); as for `CC1CC(=O)Nc2ccccc2N1C(=O)COc1ccc2cc(Br)ccc2c1` (centres undefined), -0.09% (inactive).
As to `COc1cc(C(=O)N2Cc3ccc(Br)cc3-n3nncc3C2)cc(OC)c1OC`, the inhibition was -0.36% (inactive).
As for `CCCCC(=O)NC(c1ccc(OC)c(OC)c1)c1ccc2cccnc2c1O` (centres undefined), the figure is 28.6% (active); as for `CCc1cc(-c2n[nH]c(=S)n2CC(C)C)cs1`, -0.39% (inactive).
The same measure for `CN(CCc1ccccc1)C(=O)c1cccc(NC(=O)Cc2ccc([N+](=O)[O-])cc2)c1`: -2.03% (inactive).
As for `CCOC(=O)C1=CCC(c2ccc(F)cc2)N(S(=O)(=O)c2ccc(C)cc2)C1` (centres undefined), the figure is 0.96% (inactive); as for `O=C(c1ccc(-c2ccccc2)cc1)C1CCCN(C(=O)c2cncs2)C1` (centres undefined), 6.46% (inactive).
As for `CCCN(CCC)S(=O)(=O)c1ccc(C(=O)N2CC3CCC(CC3)C2)cc1`, the inhibition is 0.5% (inactive).

For orientation: inhibition means the drop in the measured response relative to a control, in per cent.
